Assay [1] concerns the target Cell division control protein 42 homolog (Homo sapiens) (UniProt P60953). The assay can be described thus: activated mutant Cdc42 GTP-binding inhibitors, dose response, biochemical, multiplex bead flow cytometry, Bodipy-FL-GTP (AID 1333). A general note: A flow cytometer gives signals particle by particle.
For assay [2] the target is unchanged. The assay can be described thus: wildtype Cdc42 GTP-binding inhibitors, dose response, biochemical, multiplex bead flow cytometry, Bodipy-FL-GTP (AID 1334;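 active = fitted half-maximal concentration within the tested range, moderate curve steepness, significant signal drop, and little compound fluorescence or bead-linkage interference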). Particulars: bead-based flow cytometry, Bodipy-FL-GTP binding to GST-Cdc42; at 100 µM (top of the series) unless noted.
The target in assay [3] is GTPase HRas (Homo sapiens) (UniProt P01112). As to the kind of experiment: inhibitors of GTP binding to wildtype Ras, dose response, biochemical, multiplex bead flow cytometry (AID 1335;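 active = fitted half-maximal concentration within 10 nM to 100 µM, steepness 0.5 to 2, significant signal drop, low assay interference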). Particulars: bead-based flow cytometry, Bodipy-GTP binding to GST-Ras; at 100 µM (top of the series) unless noted.
Sequence of GTPase HRas (Homo sapiens) (P01112 whole entry, looked up): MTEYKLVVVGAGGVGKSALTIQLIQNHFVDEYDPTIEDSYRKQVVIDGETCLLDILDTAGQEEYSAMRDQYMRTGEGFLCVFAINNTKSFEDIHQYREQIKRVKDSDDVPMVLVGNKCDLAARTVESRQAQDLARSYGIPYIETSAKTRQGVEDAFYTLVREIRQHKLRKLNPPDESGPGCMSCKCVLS
The subject of assay [4] is Ras-related protein Rab-7a (dog), GTP binding. The assay can be described thus: Rab7 GTP binding inhibitors, potency, dose response, biochemical, wildtype, multiplex bead flow cytometry (AID 1336; call rule not given here).
Assay [5] deals with Ras-related C3 botulinum toxin substrate 1 (Homo sapiens) (UniProt P63000). As to the kind of experiment: wildtype Rac1 GTP binding inhibitors, dose response, biochemical, multiplex bead flow cytometry (AID 1340;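 active = dose curve with midpoint inside tested range, moderate steepness, plateau gap beyond fit error, low compound glow and bead-link interference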). The note with it: GST-Rac1 beads, Bodipy-FL-GTP binding; at 100 µM (top of the series) unless noted.
The target of assay [6] is GTPase HRas (Homo sapiens) (UniProt P01112). As to the kind of experiment: activated Ras mutant GTP binding inhibitors, dose response, biochemical, multiplex bead flow cytometry (AID 1341;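 active = dose-response curve with midpoint inside the tested range, moderate steepness, significant amplitude and little compound fluorescence or bead-attachment interference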;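 also: GST-tagged constitutively activated Ras mutant immobilized on beads and multiplexed with other GTPases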).

The text below walks through data of PubChem BioAssay.

For part of these data: Entries with a potency or affinity are not part of this list. Calls of active or inactive are those of the source.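 The calls were made as follows, unless noted: active = fitted half-maximal concentration within the tested dose range, moderate curve steepness, a statistically real signal drop, and little compound fluorescence or tag-binding interference; inactive = the rest.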

Sequence of Cell division control protein 42 homolog (Homo sapiens) (P60953 whole entry, looked up): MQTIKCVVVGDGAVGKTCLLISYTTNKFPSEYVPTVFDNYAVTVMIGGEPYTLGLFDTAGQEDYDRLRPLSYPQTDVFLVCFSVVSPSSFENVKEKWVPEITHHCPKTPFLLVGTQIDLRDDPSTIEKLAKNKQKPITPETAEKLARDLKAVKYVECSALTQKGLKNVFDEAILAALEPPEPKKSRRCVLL

`COc1ccc(CC(=O)Nc2ccc(S(=O)(=O)NC(C)C)cc2)cc1`: the result in assay [1], in assay [4] and in assay [6] was inactive. The fluorescence, percent of control (lower = inhibition) in assay [2] was found to be 51.9%. In assay [3], this molecule yielded a GTP binding, percent of control of 66.7%. In assay [5], this molecule gave a GTP binding signal, raw median fluorescence (lower = inhibition) (MCF (arbitrary fluorescence units)) of 0.

`O=C(COC(=O)C12CC3CC(CC(C3)C1)C2)Nc1nc2c(F)c(F)c(F)cc2s1`: the outcome in assay [1], in assay [4] and in assay [6] was inactive. Moreover, the fluorescence, percent of control (lower = inhibition) in assay [2] was determined as 44.1%. This molecule also yielded a GTP binding, percent of control in assay [3] of 68.1%. Also, the GTP binding signal, raw median fluorescence (lower = inhibition) (MCF (arbitrary fluorescence units)) in assay [5] was 0.

As to `COc1cc2[nH]c(=S)nc(Nc3ccc(NC(C)=O)cc3)c2cc1OC`, the outcome in assay [1], in assay [4] and in assay [6] was inactive. Further, the fluorescence, percent of control (lower = inhibition) in assay [2] was 23.4%. For the same molecule, in assay [3], the GTP binding, percent of control was found to be 52.2%. The same molecule yielded a GTP binding signal, raw median fluorescence (lower = inhibition) (MCF (arbitrary fluorescence units)) in assay [5] of 118.

With `Cc1ccccc1CSc1ncccc1C(=O)O`, the molecule was called inactive in assay [1], in assay [4] and in assay [6]. This molecule also showed a fluorescence, percent of control (lower = inhibition) in assay [2] of 74.5%. The molecule further gave a GTP binding, percent of control in assay [3] of 87.9%. In assay [5], the GTP binding signal, raw median fluorescence (lower = inhibition) (MCF (arbitrary fluorescence units)) is 48.3.

Regarding `Cc1nc2ccccn2c1-c1csc(Nc2cccc(O)c2)n1`, the result in assay [1], in assay [4] and in assay [6] was inactive. Also, the fluorescence, percent of control (lower = inhibition) in assay [2] stood at 35.4%. Besides, the GTP binding, percent of control in assay [3] turned out to be 80.4%. This molecule had a GTP binding signal, raw median fluorescence (lower = inhibition) (MCF (arbitrary fluorescence units)) in assay [5] of 216.

For `CCOc1ccc(-n2nc3c(=O)[nH]nc(C)c3c2C)cc1`, the result in assay [1], in assay [4] and in assay [6] was inactive. This molecule also came in with a fluorescence, percent of control (lower = inhibition) in assay [2] of 46.5%. Further, in assay [3], the GTP binding, percent of control was 60.9%. In addition, the GTP binding signal, raw median fluorescence (lower = inhibition) (MCF (arbitrary fluorescence units)) in assay [5] is 189.

For the molecule `Cc1cc2nc3c(=O)[nH]c(=O)[nH]c3nc2c([N+](=O)[O-])c1N`, the molecule was classed as inactive in assay [1], in assay [4] and in assay [6]. Also, the fluorescence, percent of control (lower = inhibition) in assay [2] was 35%. In addition, the GTP binding, percent of control in assay [3] amounted to 75.6%. In addition, the GTP binding signal, raw median fluorescence (lower = inhibition) (MCF (arbitrary fluorescence units)) in assay [5] worked out at 192.

Take `CCc1nnc(NC(=O)CCC(=O)N2CCN(c3ccccn3)CC2)s1`: the molecule was called inactive in assay [1], in assay [4] and in assay [6]. The same molecule registered a fluorescence, percent of control (lower = inhibition) in assay [2] of 94%. In assay [3], the GTP binding, percent of control is 163%. The molecule further showed a GTP binding signal, raw median fluorescence (lower = inhibition) (MCF (arbitrary fluorescence units)) in assay [5] of 190.

As for `Cn1c(O)c(C2=c3ccccc3=NC2=O)[nH]c1=S`, the call in assay [1], in assay [4] and in assay [6] was inactive. Besides, the fluorescence, percent of control (lower = inhibition) in assay [2] turned out to be 37.9%. This molecule registered a GTP binding, percent of control in assay [3] of 83.1%. The molecule further showed a GTP binding signal, raw median fluorescence (lower = inhibition) (MCF (arbitrary fluorescence units)) in assay [5] of 214.

Consider `CCOc1ccc(-n2c(-c3ccco3)n[nH]c2=S)cc1`, for which the result in assay [1], in assay [4] and in assay [6] was inactive. Also, in assay [2], the fluorescence, percent of control (lower = inhibition) amounted to 56.1%. In assay [3], this molecule gave a GTP binding, percent of control of 112%. This molecule also had a GTP binding signal, raw median fluorescence (lower = inhibition) (MCF (arbitrary fluorescence units)) in assay [5] of 107.

Regarding `Cc1cc(/C=c2\sc3nc4ccccc4n3c2=O)c(C)n1-c1ccc(C(=O)O)cc1`, the call in assay [1], in assay [4] and in assay [6] was inactive. In assay [2], this molecule yielded a fluorescence, percent of control (lower = inhibition) of 18.4%. Also, the GTP binding, percent of control in assay [3] stood at 70.1%. This molecule also showed a GTP binding signal, raw median fluorescence (lower = inhibition) (MCF (arbitrary fluorescence units)) in assay [5] of 204.

In the case of `COc1cc(/C=C/c2ccc3cccc([N+](=O)[O-])c3n2)ccc1OCC(=O)O`, the molecule was classed as inactive in assay [1], in assay [4] and in assay [6]. Moreover, the fluorescence, percent of control (lower = inhibition) in assay [2] was 32.7%. For the same molecule, in assay [3], the GTP binding, percent of control came to 76.2%. Also, the GTP binding signal, raw median fluorescence (lower = inhibition) (MCF (arbitrary fluorescence units)) in assay [5] came out at 160.

Consider `CN(/N=C/c1ccco1)C1=NS(=O)(=O)c2ccccc21`, for which the molecule was called inactive in assay [1], in assay [4] and in assay [6]. The molecule further showed a fluorescence, percent of control (lower = inhibition) in assay [2] of 32%. Further, the GTP binding, percent of control in assay [3] turned out to be 74.9%. The GTP binding signal, raw median fluorescence (lower = inhibition) (MCF (arbitrary fluorescence units)) in assay [5] was found to be 206.

For the molecule `CCOc1cc(/C=N/NC(=O)C(C)Sc2ccccc2)ccc1O` (centres undefined), the molecule was called inactive in assay [1], in assay [4] and in assay [6]. For the same molecule, in assay [2], the fluorescence, percent of control (lower = inhibition) came out at 31.8%. For the same molecule, the GTP binding, percent of control in assay [3] is 73.5%. The same molecule yielded a GTP binding signal, raw median fluorescence (lower = inhibition) (MCF (arbitrary fluorescence units)) in assay [5] of 165.
